Source: PubChem (several laboratories)
Sampled rows, rich in hits. Any-hit rate of the full collection: about 2.9%.
ABCB6 inh MLPCN: inhibitors of human ABC transporter ABCB6. K562-ABCB6 porphyrin accumulation, flow cytometry, 1 h; hits give low values. 360,000 compounds, 0.19% hits. Q9NP58. AID 602162. fluorescence ratio to DMSO, % at 10 µM;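 active = fluorescence ratio to DMSO below 75%, the collection mean minus 3 SD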;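 also: signal is porphyrin accumulated inside mitochondria; 100% equals median channel fluorescence of DMSO control wells; lower ratio means ABCB6 inhibition with less porphyrin fluorescence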
CRFBP-R2 agonist: agonists of human CRF-binding protein/CRF-R2 receptor complex; HEK293 CRF-R2/CRF-BP, calcium dye fluorescence (FLIPR); percent of saturating CRF peptide response; activation, % at 13.2 µM; 350,000 compounds, 0.46% hits;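 active = activation of at least 50%, plus an integration ratio under a set limit after plate pattern correction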;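 also: plate controls were neutral control wells without compound for no effect and CRF at EC100 for full effect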
MEKK3 PB1 HTS: raises or lowers MEK5 binding to the human MEKK3 PB1 domain | bead-based flow cytometry, Alexa488-MEK5 binding to MEKK3; actives lie on both sides; 0 = blocked by unlabeled MEK5, 100 = vehicle | binding response (% of control), % at 10 µM | 290,000 compounds, 1.4% hits;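 active = binding response more than 3 SD above or below the average of its plate-row segment, actives on both sides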;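 also: Alexa488 bead fluorescence after subtracting the streptavidin-only scavenger bead signal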
MEKK2mut PB1 HTS: signal of MEK5 binding to mutant human MEKK2 PB1 domain | percent response, % at 10 µM | 290,000 compounds, 0.35% hits | AID 1530 | bead flow cytometry, Alexa488-MEK5 binding to MEKK2 mutant; in the data active = percent response above about 24%, passing the limit was not always enough
MEKK2 WT-MEK5: raises or lowers MEK5 binding to wildtype human MEKK2 PB1 domain. bead flow cytometry, Alexa488-MEK5 binding to MEKK2 WT; actives lie on both sides. binding response (% of control), % at 10 µM. Q9Y2U5. 290,000 compounds, 1.1% hits; in the data active = binding response below about 67% or above about 130%
CRFR2-BP antag: CRF-BP/CRF-R2 complex antagonism; AID 588475; HEK293 CRF-R2/CRF-BP, CRF-induced calcium fluorescence; 350,000 compounds, 0.59% hits; inhibition, % at 11.8 µM;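 active = inhibition of the ligand-induced calcium signal above about 50% at the single tested concentration, limit read from the data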
MEKK2wt confirm: raises or lowers MEK5 binding to wildtype human MEKK2, retest | shares compounds with MEKK3 PB1 HTS | bead flow cytometry, Alexa488-MEK5 binding to MEKK2 WT; actives lie on both sides | binding response (% of control), % at 10 µM | 5,900 compounds, 2.4% hits | AID 1892; in the data active = binding response below about 16% or above about 210%; inactive = in between
MEKK2mut confirm: signal of MEK5 binding to mutant human MEKK2, retest; percent response, % at 10 µM; 5,900 compounds, 2% hits; shares compounds with MEKK3 PB1 HTS; bead flow cytometry, Alexa488-MEK5 binding to MEKK2 mutant; in the data active = percent response mostly above about 71%, no sharp cut-off; inactive = mostly below about 38%;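 also: higher means compound restores mutant binding toward wildtype level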
MEKK3-MEK5 inh: confirmation of inhibitors of MEK5 binding to human MEKK3; shares compounds with MEKK3 PB1 HTS; binding response (% of control), % at 10 µM; AID 1894; bead flow cytometry, Alexa488-MEK5 binding to MEKK3; hits give low values; 5,900 compounds, 1.8% hits;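 active = binding response below 72% of control, or above a set upper limit, though filed actives all read lower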;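 also: 100% = DMSO only wells and 0% = binding blocked by excess unlabeled MEK5; lower values mean stronger disruption of MEK5 binding to MEKK3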
Starred values were filed as active, the others as inactive; i = inactive; / = no result shown; [ ] = remark or other dose.

SMILES	ABCB6 inh MLPCN	CRFBP-R2 agonist	MEKK3 PB1 HTS	MEKK2mut PB1 HTS	MEKK2 WT-MEK5	CRFR2-BP antag	MEKK2wt confirm	MEKK2mut confirm	MEKK3-MEK5 inh
CN(C)CCN(C(=O)c1ccc(S(=O)(=O)N2CCc3ccccc32)cc1)c1nc2ccc(F)cc2s1	84	2	102	14	124	1	/	/	/
CC(C)(C)C(=O)c1sc2nc(-c3cccs3)cc(C(F)(F)F)c2c1N	i	83*	94	-9	53*[inhibitor]	-32	102	6	103
Cc1ccc(Cc2cnc(NC(=O)c3ccco3)s2)cc1	99	1	112	11	114	-20	/	/	/
C=CCn1c(C)c(/C=C/c2cc[n+](C)cc2)c2ccccc21	i	36	113	62*	94	-68	116	-2	98
CCOC(=O)c1c(NC(=O)CN2CCOCC2)sc2c1CC(C)(C)OC2	96	1	3.0*[inhibitor]	-20	4.0*[inhibitor]	-1	106	3	101
CCOC(=O)c1c(CSc2ccc(C)cc2)n(C)c2cc(Br)c(O)c(CN(C)C)c12	99	0	104	43	145*	-17	142	21	111
CC(C)C(=O)NC(=O)COC(=O)/C=C/c1cccs1	101	0	101	3	105	5	/	/	/
CN(C)CCCN1c2ccccc2CCc2ccc(Cl)cc21	100	1	77	13	148*	-11	131	12	106
CCNc1ccc2noc3c2c1C(=O)c1ccccc1-3	122	192*	32*[inhibitor]	1	30*[inhibitor]	-179	52	-14	56*
C#CCOCCOCCOCCNc1nc(N2CCN(C(=O)C(Cc3ccc(O)cc3)n3cc(C(N)C(C)CC)nn3)CC2)nc(N2CCN(C(=O)C(Cc3ccc(O)cc3)n3cc(C(N)C(C)CC)nn3)CC2)n1 (stereo not given)	102	-1	111	31	145*	14	146	28	112
CCc1cccc(C)c1N(C(=O)Cn1c(=O)[nH]c2ccccc21)C(C)COC (stereo not given)	95	2	111	24*	114	-14	99	-3	100
COc1cc(/C=C/C(=O)OCC(=O)N(C)Cc2ccccc2)ccc1O	97	0	/	/	/	-1	/	/	/
Cc1nn2c(N)csc2nc1=O	/	/	62*[inhibitor]	-6	69*[inhibitor]	/	59	-24	51*
NNc1nc2c(F)cccc2s1	95	-2	140*	0	105	23	106	0	104
N#Cc1ccc(Oc2ccc(-c3cnc4ccccc4n3)cc2)cc1C#N	93	-2	96	2	90	-6	/	/	/
CCn1c(CC(=O)Nc2ccccc2C)nnc1SCC(=O)NC1CCCC1	101	-1	100	0	96	4	/	/	/
COc1ccc(-c2n(CC(=O)OC3CC(C)CCC3C(C)C)c3ccccc3[n+]2C)cc1 (stereo not given)	95	5	109	21	136	-32	/	/	/
O=C(N/N=C/C(Cl)=C/c1ccccc1)c1ccc2c(c1)OCO2	98	2	/	/	/	-10	/	/	/
COc1ccccc1CNC(=O)c1cn(C)c2ccc(S(=O)(=O)N3CCCCC3)cc2c1=O	/	/	127	192*	108	/	98	-8	99
CC(C)(Cc1ccc(O)cc1)NC(=O)CC(=O)N=Nc1c(O)[nH]c2ccc(Br)cc12	97	3	21*[inhibitor]	40	108	-1	106	9	105
COc1ccc(-n2nc3c(N)n[nH]c3cc2=O)cc1	99	22	67*[inhibitor]	-15	71	1	70	-6	68*
CSc1nc2ccccc2n1Cc1cccc(F)c1	106	1	103	6	98	-8	/	/	/
O=C(CSc1nc2ccccc2c(=O)n1-c1ccccc1)N1CCc2ccccc2C1	89	4	88	-3	84	21	/	/	/
Cc1cccc(-n2ncc3c(N4CCCC4)ncnc32)c1	98	3	94	1	103	-18	/	/	/
